# VACV Venus inh – inhibitors of vaccinia virus (Venus reporter). Vaccinia virus Venus reporter expression, fluorescence. Potency, µM (series often up to 36.5 µM), inactives show at the highest dose activity change, negative = inhibition, actives largely listed as inhibitors. actives 0.46% (n = 330,000); calls by dose curve; tested in A549 cells; also: potency is read from the fitted curve at half-maximal effect; nearly all actives have a fitted effect of over 30% in size
# Marburg entry inh – inhibitors of Marburg virus binding or cell entry. Marburg virus pseudotyped entry inhibition, cell reporter. Potency, µM (highest dose often 37.8 µM), for inactives: at the top dose activity change, negative = inhibition, actives largely listed as inhibitors. actives 1.8% (n = 300,000); calls by dose curve; tested in HEK293 cells; also: potency is read from the fitted curve at half-maximal effect
# Lassa entry inh – inhibitors of Lassa virus binding or cell entry; Potency, µM (doses to about 37.9 µM), for the others: at the top dose activity change, negative = inhibition, usual class: inhibitors; AID 540256; Lassa virus pseudotype entry inhibition, cell reporter; actives 1.2% (n = 300,000); calls by dose curve; tested in HEK293 cells; also: potency is read from the fitted curve at half-maximal effect; nearly all actives have a fitted effect of over 50% in size
# VACV mCherry inh – vaccinia inhibition (mCherry reporter) | Vaccinia virus mCherry reporter infection, fluorescence | AID 720579 | Potency, µM (doses to about 36.5 µM), for inactives: at the highest dose activity change, negative = inhibition, usual class: inhibitors | actives 0.63% (n = 310,000); calls by dose curve; tested in A549 cells; also: potency is read from the fitted curve at half-maximal effect; nearly all actives have a fitted effect of over 35% in size
# HCMV antiviral – inhibitors of human cytomegalovirus; activity change, negative = inhibition, % at 57.5 µM; HFF cells, HCMV-luciferase reporter, 72 h; hits give low values; AID 1259415; actives 4.5% (n = 410,000); in the data active = activity change below about -60%; inconclusive = no clear call, values can overlap the other calls; inactive = above about -39%
#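 HFF cells seeded 16 h at 37C, treated with compounds, infected with luciferase-reporter HCMV at MOI 1 PFU/cell; luciferase read at 72 h post infection, normalized to buffer-only and Salinomycin controls.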
# FMDV antiviral – foot and mouth disease virus antiviral activity. actives 1.2% (n = 410,000). Potency, µM (series often up to 57.9 µM), inactives show at the highest dose activity change, negative = inhibition, hits mostly inhibitors. FMDV antiviral cell-based qHTS; calls by dose curve; tested in HEK293T cells; also: read-out not given here; potency is read from the fitted curve at half-maximal effect; nearly all actives have a fitted effect of over 45% in size
# Starred values were filed as active, the others as inactive; i = inactive; ? = inconclusive; . = not tested or not shown; ! = not active in a repeat; [ ] = dose if it differs, or a comment. Rows were chosen to be rich in hits. Some 6.5% of all compounds tested hit in one or more screens of this group. % is scaled to controls: 0 for no effect and ±100 for the full control effect.
SMILES,VACV Venus inh,Marburg entry inh,Lassa entry inh,VACV mCherry inh,HCMV antiviral,FMDV antiviral
Cc1ccccc1C(=O)NC1(C(F)(F)F)N=C(c2ccccc2)N(C2CCCCC2)C1=O (stereo not drawn),-2.2%,?,0.9%[46.1 µM],-6.4%,-102.4*,?
COc1ccc(OC)c(NC(=O)c2ccc3c(c2)C(=O)N(CC2CCCO2)C3=O)c1 (stereo not drawn),0.8%,1.9%[46.1 µM],-26.8%[46.1 µM],i,-66.5*,-9.3%
COc1ccc(C(=O)NCC(c2cccnc2)N2CCN(c3ccccc3OC)CC2)cc1OC (stereo not drawn),-11.9%,-2.5%,.,-4.2%,13.7,?
CSCCC1c2cccn2-c2ccccc2N1C=Nc1c(C)cccc1C (stereo not drawn),.,.,.,.,15.9,.
Cc1ccc(-c2nc3ccc(C)cn3c2Cc2ccccn2)cc1,4.4%,.,.,1.1%,-5.2,16.6%
COc1ccc(OC)c(Nc2nc(-c3ccncc3)nc3ccccc23)c1,-17.1%,?,?,-23.6%,-2.6,?
Cc1nn(Cc2c(Cl)cccc2Cl)c(C)c1NC(=O)c1sc2ccccc2c1Cl,-24.4%,?,-30.6%,?,-84.6*,0.0%
Cc1ccc(CNC(=O)CCS(=O)(=O)c2cc3c4c(c2)CCN4C(=O)CC3)cc1,-3.8%,.,11.6%[46.1 µM],-4.8%,-9.0,15.0%
O=S(=O)(Nc1cccc2ncccc12)c1cccs1,?,?,?,12.6µM*,.,20µM*
Cc1ccc2nc(-c3ccncc3)c(Nc3ccccc3C)n2c1,-22.5%,-9.5%[46.1 µM],-9.4%[46.1 µM],-21.0%,?,-24.3%
Cc1ccc(NC(=O)CCCn2c(=O)c3cccn3c3ccccc32)c(C)c1,-13.2%,.,-5.9%[46.1 µM],-16.7%,-20.7,-22.4%
CCc1nc2ccc(C(=O)N3CCN(C)CC3)cn2c1N(CCC(C)C)CCN(C)C,3.1%,.,.,40.0%,-72.3*,-10.9%
Cc1ccc2[nH]c(=O)c(C(c3nnnn3Cc3ccccc3)N3CCc4ccccc43)cc2c1 (stereo not drawn),.,10.3µM*,?,.,8.1,-10.2%
Cc1ccc(SCCC(=O)N/N=C/c2ccccc2O)cc1,0.7%,?,?,-25.9%,-84.8*,3.6%
CCC(Cc1ccccc1)NCc1c(C(=O)O)c(C)n(Cc2ccccc2)c1C (stereo not drawn),-15.5%,?,-28.7%[46.1 µM],-10.6%,-74.2*,-8.4%
O=C1ON=C(c2ccc(Cl)cc2)/C1=C/c1ccc(O)cc1,7.7%,?,-23.4%,7.0%,-99.9*,12.6µM*
Cc1cc(NC(=O)C(C)SCC(=O)N(Cc2ccccc2)c2ccccc2)no1 (stereo not drawn),10.9%,3.55µM*,?,-17.2%,?,-13.0%
O=C(NCCCN1CCOCC1)C(=O)N/N=C/c1c2ccccc2cc2ccccc12,?,?,?,?,-93.4*,-15.8%
Oc1ccc(Cl)c(CN2CCN(c3ncc(Cc4ccccc4)cn3)CC2)c1,-12.7%,.,.,i,?,-18.6%
CC(C)C[C@H](NC(=O)c1nc[nH]c1C(=O)N[C@@H](CC(C)C)C(=O)OC(C)(C)C)C(=O)OC(C)(C)C,10µM*,.,.,?,-22.8,39.8µM*
COc1cccc(/C=N/NC(=O)c2cnccn2)c1O,-5.4%,.,.,4.47µM*,17.4,13.5%
O=C(Nc1cc(SCCO)cc([N+](=O)[O-])c1)c1ccc(Br)o1,-14.4%,?,?,?,-35.8,31.6µM*
COc1ccc(/C=C2\C=Cc3ccccc32)cc1,-4.5%,.,.,-11.5%,.,.
CCC(=O)N[C@@H]1c2ccccc2C2(CCN(Cc3[nH]c4c(Cl)cccc4c3C)CC2)[C@H]1OC,-8.6%,.,.,-7.2%,.,-12.6%
CN(C)c1cccc(CNc2nccc3[nH]c(-c4cccc(F)c4)nc23)c1,.,.,.,.,-16.1,.
Cc1nn2c(=O)cc(COC(=O)c3ccc(NC(=O)COc4ccc(C)c(C)c4)cc3)nc2s1,-23.2%,.,10.5%[46.1 µM],-14.4%,-28.3,11.2µM*
COc1ccc(N2CCN(C(=O)c3ccc(CS(=O)c4cccc(Cl)c4)o3)CC2)cc1 (stereo not drawn),-28.1%,.,.,-12.4%,-73.1*,?
CC(=O)Nc1ccc(-c2nccc3[nH]nc(-c4cccc(C(F)(F)F)c4)c23)cc1,.,.,.,.,-102.0*,.
C=CCOc1ccc(/C=N\NC(N)=S)cc1,.,.,.,.,1.2,30.1%
O=C(O)c1ccc(/C=N\Nc2ccc(S(=O)(=O)N3CCOCC3)cc2[N+](=O)[O-])cc1,.,.,.,.,-1.1,3.5%

# Bioassay records (PubChem)
